# Biological target: Fibroblast growth factor 2 (Homo sapiens) (UniProt P09038)
# Experiment: basic fibroblast growth factor binding to printed compounds – biochemical, small-molecule microarray, 635/667 nm fluorescence, primary screen (AID 1133)
# Details: FGF2, fluorescence 635/667, higher = more signal
# Sequence of Fibroblast growth factor 2 (Homo sapiens) (P09038 whole entry, looked up): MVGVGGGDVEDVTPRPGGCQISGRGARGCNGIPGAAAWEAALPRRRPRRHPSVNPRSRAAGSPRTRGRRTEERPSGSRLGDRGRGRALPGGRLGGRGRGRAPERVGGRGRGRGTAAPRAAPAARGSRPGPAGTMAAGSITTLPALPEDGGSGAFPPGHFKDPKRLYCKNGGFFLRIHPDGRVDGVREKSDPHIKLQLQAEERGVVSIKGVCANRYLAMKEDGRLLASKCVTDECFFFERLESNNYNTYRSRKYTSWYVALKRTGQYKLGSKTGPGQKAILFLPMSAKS
row,Compound,composite z-score
1,CCCCCCc1nc(-c2ccc(OC)nc2)cc2c1[Si](C(C)C)(C(C)C)O[C@H]2c1ccccc1,0.896
2,O=C(CS)NCCCCCCNC(=O)[C@@H]1C[C@@H]2C(=O)N[C@@H](Cc3ccccc3)C(=O)N2[C@@H]1c1cccc(OCCO)c1,1.76
3,COC(=O)[C@@]1(Cc2ccc(OC)cc2)[C@H]2c3cc(C(=O)N(C)C)n(Cc4ccc(S(C)(=O)=O)cc4)c3C[C@H]2CN1C(=O)c1ccccc1,-0.56
4,O=C1C[C@@](C(=O)NC2CC2)(c2ccc([N+](=O)[O-])cc2)[C@@H](c2ccc(CO)cc2I)N1C1CCCCC1,1.27
5,CN1C=C(C(=O)OCCS(C)(=O)=O)C(C(=O)OCCS(C)(=O)=O)=CC(c2ccc(CO)cc2)=CC1C1CC1 (stereo not drawn),-0.101
6,O=C1NC(=O)C2C1C=CC(C(O)c1cc(C(F)(F)F)cc(C(F)(F)F)c1)N2Nc1ccccn1 (stereo not drawn),0.047
7,CN(C)CCCCCCNC(=O)[C@@H]1C[C@@H]2C(=O)N[C@@H](Cc3ccccc3)C(=O)N2[C@@H]1c1ccc(O)cc1,1.63
8,Cc1nc2cc(Br)ccc2c(=O)o1,-0.0519
9,O=C(NC1CC1)[C@@H]1c2ccccc2C(=O)N(Cc2ccccc2Cl)[C@H]1c1ccc(CO)cc1,1.32
10,O[C@@H](Cc1ccccc1)[C@H]1C2C=CCCC=C2CN1Cc1cccc(Cl)c1 (stereo partly drawn),0.688
11,COCCOC(=O)N1C(=O)[C@@]2(c3cc(C#CCNC(N)=O)ccc31)[C@H](C(=O)N1CCN(c3ncccn3)CC1)[C@H]1C(=O)O[C@H](c3ccccc3)[C@H](c3ccccc3)N1[C@@H]2c1ccc(OCCO)cc1,0.674
12,COCCOC(=O)N1C(=O)[C@@]2(c3cc(C#CCNC(N)=O)ccc31)[C@H](C(=O)Nc1nc3ccccc3s1)[C@H]1C(=O)O[C@H](c3ccccc3)[C@H](c3ccccc3)N1[C@@H]2c1ccc(OCCO)cc1,1.08
13,CC(C)C(O)C1C=CC2C(=O)N(c3ccccc3)C(=O)C2N1Nc1ccc([N+](=O)[O-])cc1 (stereo not drawn),-0.378
14,CCOC(=O)C[C@H]1[C@H](OC(=O)c2ccccc2-c2ccccc2)[C@@H](NC(=O)CC(C)C)c2cc(OCCCO)ccc2N1C(=O)Cc1ccc(OC)cc1,0.268
15,C=C(CCCC)/C(=C/C[C@H](OC(C)=O)c1ccccc1OCCO)c1cc(C(=O)OC)ccc1OC,-0.196
16,C=CCC(OC(C)=O)[C@@H]1[C@@H](N(Cc2ccc(-c3ccccc3)cc2)C(=O)Cc2ccc(OC)cc2)c2cc(OCCCO)ccc2N1C(=O)Cc1ccc2ccccc2c1 (stereo partly drawn),-0.197
17,COc1ccc(CCNC(=O)[C@@]2(Sc3ccc(C)cc3)CC(=O)N(C3Cc4ccccc4C3)[C@@H]2c2ccc(CO)cc2I)cc1,-0.944
18,COC(=O)[C@@]1(Cc2ccccc2)N=C(c2ccc(OCCCO)cc2)O[C@H]1c1ccccc1,1.65
19,COCCOC(=O)N1C(=O)[C@@]2(c3cc(C#CCC(C(=O)OC)C(=O)OC)ccc31)[C@H](c1ccccc1OCCO)N1[C@H](c3ccccc3)[C@H](c3ccccc3)OC(=O)[C@H]1[C@@H]2C(=O)N1CCN(c2ncccn2)CC1,1.46
20,C=C(CCCC)/C(=C/C[C@@H](OC(=O)c1ccncc1)c1ccc(OCCO)cc1)c1cc(C(=O)OC)ccc1OC,0.0097
21,CCCCN1CC=CC23O[C@@H]4C=CCCOC(=O)C4[C@H]2C(=O)N(CCCCCCO)[C@@H]3C1=O (stereo partly drawn),-0.88
22,CN(C)CCCC[C@@H]1NC(=O)[C@H]2C[C@@H](C(=O)NCCCCCCN)[C@@H](c3ccc(O)cc3)N2C1=O,1.82
23,COc1ccc(-c2cc3c(c(-c4ccc(Oc5ccccc5)cc4)n2)[Si](C(C)C)(C(C)C)OC3)cn1,-0.224

# Tested on: not listed separately
# Experiment: JC-1 mitochondrial potential readout, lung cancer cells – cell-based, A549, JC-1 fluorescence, basal, 24 h, 100 nL, profiling panel (AID 1138);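 also: A549 lung adenocarcinoma cells under basal conditions with no added stimulus; test concentration not given here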
# Details: higher = more signal
row,Compound,z-score
1,CC#CC(=O)Oc1ccccc1C=CC(=O)OCC,-1.04
2,CC(C)CNC(=O)[C@@]1(Cc2ccccc2I)c2ccccc2C(=O)N(C2CCCCC2)[C@H]1c1ccc(CO)cc1,1.57
3,O=C(c1ccccc1)N1C(=O)[C@]2(COC(c3ccc(OCCCO)cc3)=N2)Cc2ccccc21,-0.345
4,CC(C)(C)OC(=O)CC[C@]1(C(=O)N2CCOCC2)N=C(c2ccc(OCCCO)cc2)O[C@H]1c1ccccc1N=[N+]=[N-],2.26
5,COCCOC(=O)N1C(=O)[C@@]2(c3cc(C#CCC(C(=O)OC)C(=O)OC)ccc31)[C@H](c1ccccc1OCCO)N1[C@H](c3ccccc3)[C@H](c3ccccc3)OC(=O)[C@H]1[C@@H]2C(=O)NC[C@H](O)c1ccccc1,-0.671
6,COCCCNC(=O)[C@]1(CCC(=O)OC(C)(C)C)N=C(c2ccc(OCCCO)cc2)O[C@@H]1c1ccccc1CN=[N+]=[N-],-0.627
7,CCOC(=O)C1=C[C@@H](C(C)(C)C)N(S(=O)(=O)c2ccc(C)cc2)[C@H]1c1ccc(F)cc1,3.65
8,COc1cc(NN2C(C(O)c3ccco3)C=CC3C(=O)N(c4ccccc4)C(=O)C32)cc(OC)c1OC (stereo not drawn),-0.16
9,CCC(CC)C(O)C1C=CC2C(=O)NC(=O)C2N1Nc1ccc(Cl)cc1Cl (stereo not drawn),-0.00434
10,CCCC[C@H]1OB(O)C[C@H]2C1=C(COC)Cn1c(=O)n(-c3ccccc3)c(=O)n12,-0.514
11,C=C(COC)/C(=C/C[C@@H](OC(C)=O)c1ccc(OCCO)cc1)c1cnc2ccccc2c1,0.379
12,CN(C)C(=O)[C@@]1(CCS(=O)(=O)c2ccccc2)COC(c2ccc(OCCCO)cc2)=N1,-0.572
13,CCCCCCc1nc(-c2ccc(OC)nc2)cc2c1[Si](C(C)C)(C(C)C)O[C@H]2c1ccccc1,-0.959
14,O=C(CS)NCCCCCCNC(=O)[C@@H]1C[C@@H]2C(=O)N[C@@H](Cc3ccccc3)C(=O)N2[C@@H]1c1cccc(OCCO)c1,-0.714
15,COC(=O)[C@@]1(Cc2ccc(OC)cc2)[C@H]2c3cc(C(=O)N(C)C)n(Cc4ccc(S(C)(=O)=O)cc4)c3C[C@H]2CN1C(=O)c1ccccc1,0.956
16,O=C1C[C@@](C(=O)NC2CC2)(c2ccc([N+](=O)[O-])cc2)[C@@H](c2ccc(CO)cc2I)N1C1CCCCC1,1.75
17,CN1C=C(C(=O)OCCS(C)(=O)=O)C(C(=O)OCCS(C)(=O)=O)=CC(c2ccc(CO)cc2)=CC1C1CC1 (stereo not drawn),1.48
18,O=C1NC(=O)C2C1C=CC(C(O)c1cc(C(F)(F)F)cc(C(F)(F)F)c1)N2Nc1ccccn1 (stereo not drawn),0.456

row,Compound,z-score
1,CN(C)CCCCCCNC(=O)[C@@H]1C[C@@H]2C(=O)N[C@@H](Cc3ccccc3)C(=O)N2[C@@H]1c1ccc(O)cc1,-1.06
2,Cc1nc2cc(Br)ccc2c(=O)o1,0.0359
3,O=C(NC1CC1)[C@@H]1c2ccccc2C(=O)N(Cc2ccccc2Cl)[C@H]1c1ccc(CO)cc1,3.13
4,O[C@@H](Cc1ccccc1)[C@H]1C2C=CCCC=C2CN1Cc1cccc(Cl)c1 (stereo partly drawn),0.182
5,COCCOC(=O)N1C(=O)[C@@]2(c3cc(C#CCNC(N)=O)ccc31)[C@H](C(=O)N1CCN(c3ncccn3)CC1)[C@H]1C(=O)O[C@H](c3ccccc3)[C@H](c3ccccc3)N1[C@@H]2c1ccc(OCCO)cc1,-1.25
6,COCCOC(=O)N1C(=O)[C@@]2(c3cc(C#CCNC(N)=O)ccc31)[C@H](C(=O)Nc1nc3ccccc3s1)[C@H]1C(=O)O[C@H](c3ccccc3)[C@H](c3ccccc3)N1[C@@H]2c1ccc(OCCO)cc1,-2.31
7,CC(C)C(O)C1C=CC2C(=O)N(c3ccccc3)C(=O)C2N1Nc1ccc([N+](=O)[O-])cc1 (stereo not drawn),-0.0625
8,CCOC(=O)C[C@H]1[C@H](OC(=O)c2ccccc2-c2ccccc2)[C@@H](NC(=O)CC(C)C)c2cc(OCCCO)ccc2N1C(=O)Cc1ccc(OC)cc1,1.15
9,C=C(CCCC)/C(=C/C[C@H](OC(C)=O)c1ccccc1OCCO)c1cc(C(=O)OC)ccc1OC,1.39
10,C=CCC(OC(C)=O)[C@@H]1[C@@H](N(Cc2ccc(-c3ccccc3)cc2)C(=O)Cc2ccc(OC)cc2)c2cc(OCCCO)ccc2N1C(=O)Cc1ccc2ccccc2c1 (stereo partly drawn),0.112
11,COc1ccc(CCNC(=O)[C@@]2(Sc3ccc(C)cc3)CC(=O)N(C3Cc4ccccc4C3)[C@@H]2c2ccc(CO)cc2I)cc1,1.43
12,COC(=O)[C@@]1(Cc2ccccc2)N=C(c2ccc(OCCCO)cc2)O[C@H]1c1ccccc1,-0.56
13,COCCOC(=O)N1C(=O)[C@@]2(c3cc(C#CCC(C(=O)OC)C(=O)OC)ccc31)[C@H](c1ccccc1OCCO)N1[C@H](c3ccccc3)[C@H](c3ccccc3)OC(=O)[C@H]1[C@@H]2C(=O)N1CCN(c2ncccn2)CC1,-0.895
14,C=C(CCCC)/C(=C/C[C@@H](OC(=O)c1ccncc1)c1ccc(OCCO)cc1)c1cc(C(=O)OC)ccc1OC,1.21
15,CCCCN1CC=CC23O[C@@H]4C=CCCOC(=O)C4[C@H]2C(=O)N(CCCCCCO)[C@@H]3C1=O (stereo partly drawn),0.807
16,CN(C)CCCC[C@@H]1NC(=O)[C@H]2C[C@@H](C(=O)NCCCCCCN)[C@@H](c3ccc(O)cc3)N2C1=O,0.462
17,COc1ccc(-c2cc3c(c(-c4ccc(Oc5ccccc5)cc4)n2)[Si](C(C)C)(C(C)C)OC3)cn1,-0.0734

# Reference: PubChem BioAssay
